Records with an inconclusive call do not appear. The source made the active and inactive calls. Rule for the calls, unless noted: active = hit-call score of the fitted dose curve at least 0.9, where 1 is the maximum; inconclusive = response in the unintended direction; inactive = score below 0.9.

In test [1] the target is PGR (gene 5241) (UniProt P06401). Description: TOX21_PR_BLA_Followup_Antagonist_ratio: Tox21 HEK293 Progesterone Receptor (PR) Antagonism Beta-lactamase Follow-Up Assay, Ratio (AID 2283934). In a few lines:
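PR-UAS-bla HEK293T cells in medium with 2% charcoal-stripped FBS were treated with compounds plus 1 nM (final) promegestone (R5020) for 16 hr at 37C. LiveBLAzer B/G FRET substrate was then added for 2 h at room temperature; signal is cleaved/uncleaved substrate ratio versus DMSO.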

A short description of test [2]: TOX21_PR_BLA_Followup_Agonist_viability: Viability Assessment in the Tox21 HEK293 Progesterone Receptor (PR) Agonism Beta-lactamase Follow-Up Assay (AID 2283935).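 Note: signal loss means lower viability so actives are cytotoxic.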 In short, it runs like this: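 PR-UAS-bla HEK293T cells in 2% charcoal-stripped FBS medium, compound added after 6 hr plating, 16 hr at 37C/5% CO2. After bla FRET read, CellTiter-Glo added; luminescence read after 30 min at room temperature; signal loss marks cytotoxicity.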

Test [3] in a line: TOX21_PR_BLA_Followup_Antagonist_viability: Viability Assessment in the Tox21 HEK293 Progesterone Receptor (PR) Antagonism Beta-lactamase Follow-Up Assay (AID 2283936).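 Note: hits lower the luminescence signal meaning cytotoxicity.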 In a few lines: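 PR-UAS-bla HEK293T cells (3,000/well, 2% charcoal-stripped FBS) given compound plus R5020 agonist, 16 h at 37C. CellTiter-Glo added after bla read, 30 min at room temperature; luminescence loss indicates cytotoxicity.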

In test [4] the target is PGR (gene 5241) (UniProt P06401). Description: TOX21_PR_LUC_Followup_Antagonist: Tox21 HEK293 Progesterone Receptor (PR) Antagonism Luciferase Follow-Up Assay (AID 2283938).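 Note: curve fitted upward as signal gain over DMSO baseline despite antagonist label.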 In short, it runs like this:
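Luminescence from ONE-Glo was measured 30 min after reagent addition, following 16 h exposure of HEK293-PR-A-luc cells (3,000/well, plated 5 h earlier) to DMSO-dissolved compounds at 37C; DMSO served as baseline.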

A short description of test [5]: TOX21_PR_LUC_Followup_Antagonist_viability: Viability Assessment in the Tox21 HEK293 Progesterone Receptor (PR) Antagonism Luciferase Follow-Up Assay (AID 2283940). In a few lines: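 HEK293-PR-A-luc cells, precultured 5 days in assay medium with 10% charcoal-stripped FBS, were seeded at 3,000 cells/well, treated with compounds in DMSO for 16 h at 37C, and viability was read as cellular ATP by CellTiter-Glo luminescence.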

In test [6] the target is PGR (gene 5241) (UniProt P06401). Description: TOX21_PR_BLA_Followup_Agonist_ratio: Tox21 HEK293 Progesterone Receptor (PR) Agonism Beta-lactamase Follow-Up Assay, Ratio (AID 2283933). In a few lines: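 PR-UAS-bla HEK293T cells (GAL4-UAS beta-lactamase reporter) in medium with 2% charcoal-stripped FBS received compounds after 6 hr at 37C, then incubated 16 hr. LiveBLAzer FRET substrate added, 2 hr room temperature; cleaved/uncleaved (ch2/ch1) ratio fitted upward versus DMSO.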
Sequence of PGR (gene 5241) (P06401 whole entry, looked up, the tested form may be a part): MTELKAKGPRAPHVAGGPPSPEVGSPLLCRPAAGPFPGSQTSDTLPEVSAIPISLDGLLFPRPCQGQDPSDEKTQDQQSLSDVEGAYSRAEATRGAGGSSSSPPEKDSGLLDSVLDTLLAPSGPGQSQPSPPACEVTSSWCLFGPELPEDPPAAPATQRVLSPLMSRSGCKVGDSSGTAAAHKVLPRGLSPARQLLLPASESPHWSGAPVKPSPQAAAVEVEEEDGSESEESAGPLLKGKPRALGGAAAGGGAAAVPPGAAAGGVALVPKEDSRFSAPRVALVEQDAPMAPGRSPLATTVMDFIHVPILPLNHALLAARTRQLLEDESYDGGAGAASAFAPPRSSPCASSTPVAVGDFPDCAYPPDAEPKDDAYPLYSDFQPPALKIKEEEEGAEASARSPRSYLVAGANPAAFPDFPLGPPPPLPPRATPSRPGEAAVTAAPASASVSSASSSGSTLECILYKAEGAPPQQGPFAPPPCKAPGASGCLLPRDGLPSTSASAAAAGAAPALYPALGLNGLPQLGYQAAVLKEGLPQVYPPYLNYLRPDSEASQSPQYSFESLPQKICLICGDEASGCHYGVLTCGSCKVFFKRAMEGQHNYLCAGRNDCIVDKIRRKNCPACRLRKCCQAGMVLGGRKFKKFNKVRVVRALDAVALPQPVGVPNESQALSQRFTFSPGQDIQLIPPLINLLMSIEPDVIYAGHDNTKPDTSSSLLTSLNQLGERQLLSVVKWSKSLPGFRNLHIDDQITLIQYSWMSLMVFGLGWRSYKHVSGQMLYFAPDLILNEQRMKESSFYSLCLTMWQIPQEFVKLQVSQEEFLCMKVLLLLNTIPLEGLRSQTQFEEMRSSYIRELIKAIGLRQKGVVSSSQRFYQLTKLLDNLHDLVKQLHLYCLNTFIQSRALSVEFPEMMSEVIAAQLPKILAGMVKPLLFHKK

The target is the same in test [7]. Description: TOX21_PR_LUC_Followup_Agonist: Tox21 HEK293 Progesterone Receptor (PR) Agonism Luciferase Follow-Up Assay (AID 2283937; active = hit-call score of the fitted dose curve at least 0.9, where 1 is the maximum; inactive = score below 0.9). In a few lines:
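HEK293-PR-A-luc cells, pre-cultured 5 days in medium with 10% charcoal-stripped FBS, were seeded at 3,000 cells/well, rested 5 h at 37C, then exposed to compounds 16 h at 37C; luciferase read by ONE-Glo luminescence after 30 min.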

Test [8] in a line: TOX21_PR_LUC_Followup_Agonist_viability: Viability Assessment in the Tox21 HEK293 Progesterone Receptor (PR) Agonism Luciferase Follow-Up Assay (AID 2283941).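 Note: loss of signal means cytotoxicity so actives lower viability.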 In short, it runs like this: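 HEK293-PR-A-luc cells, pre-cultured 5 days in 10% charcoal-stripped FBS, were seeded at 3,000 cells/well, rested 5 h at 37C, then given compound in DMSO for 16 h at 37C. Cellular ATP was read by CellTiter-Glo luminescence; signal loss indicates cytotoxicity.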

The target of test [9] is T1, Thyroid hormone receptor alpha (Rattus norvegicus) + Thyroid hormone receptor beta (Rattus norvegicus) (UniProt P18113+P63059). Put plainly: TOX21_TR_LUC_GH3_Antagonist_Followup: Tox21 GH3 Thyroid Hormone Receptor Antagonism Luciferase Follow-Up Assay (AID 2283942). In a few lines: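 Rat pituitary GH3 cells with a TRα/TRβ-driven luciferase reporter, 5 h attachment, then 15 concentrations (92 uM to 5nM final) plus 1.0 nM T3 agonist, 24 h at 37C/5% CO2. ONE-Glo luminescence; signal change fitted against DMSO baseline.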
T1 sequence (P63059 whole entry, looked up): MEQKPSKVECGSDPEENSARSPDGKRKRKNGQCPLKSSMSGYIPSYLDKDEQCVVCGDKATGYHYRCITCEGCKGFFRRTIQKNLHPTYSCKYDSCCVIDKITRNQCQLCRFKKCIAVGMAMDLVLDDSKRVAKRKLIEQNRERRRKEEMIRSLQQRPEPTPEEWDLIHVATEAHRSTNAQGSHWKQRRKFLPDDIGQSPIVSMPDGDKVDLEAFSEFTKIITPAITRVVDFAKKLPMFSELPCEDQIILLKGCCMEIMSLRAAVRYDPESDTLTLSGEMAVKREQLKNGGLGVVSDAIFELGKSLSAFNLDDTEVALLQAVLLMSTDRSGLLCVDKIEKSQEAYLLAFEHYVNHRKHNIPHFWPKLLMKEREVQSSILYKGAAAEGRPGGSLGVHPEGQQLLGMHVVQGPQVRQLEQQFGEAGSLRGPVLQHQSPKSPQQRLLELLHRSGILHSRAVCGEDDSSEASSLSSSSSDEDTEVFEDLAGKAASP
T1 sequence (P18113 whole entry, looked up): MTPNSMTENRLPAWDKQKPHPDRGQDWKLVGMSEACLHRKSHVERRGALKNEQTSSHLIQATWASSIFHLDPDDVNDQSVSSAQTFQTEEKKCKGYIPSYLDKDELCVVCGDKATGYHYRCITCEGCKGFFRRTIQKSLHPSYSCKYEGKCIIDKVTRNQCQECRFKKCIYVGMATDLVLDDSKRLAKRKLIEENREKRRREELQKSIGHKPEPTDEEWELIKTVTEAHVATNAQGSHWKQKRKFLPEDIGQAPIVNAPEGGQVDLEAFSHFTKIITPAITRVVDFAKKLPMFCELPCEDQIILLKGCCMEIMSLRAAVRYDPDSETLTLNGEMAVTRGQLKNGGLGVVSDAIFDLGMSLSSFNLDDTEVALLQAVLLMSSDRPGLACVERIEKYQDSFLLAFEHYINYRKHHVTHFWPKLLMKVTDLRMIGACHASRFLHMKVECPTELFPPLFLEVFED

For test [10], the target named is THRA (gene 7067) (UniProt P10827). Description: TOX21_TRA_COA_Antagonist_Followup_ratio: Tox21 Thyroid Hormone Receptor alpha Antagonism through Coactivator Recruitment Follow-Up Assay, Ratio (AID 2283953). In a few lines:
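This follow-up to the GH3 luciferase screen checks specificity in a cell-free format. It measures SRC-2 coactivator peptide binding to TRα LBD by TR-FRET and scores loss of ratio signal relative to DMSO.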

Test [11] deals with THRB (gene 7068) (UniProt P10828). Description: TOX21_TRB_BLA_Antagonist_Followup_ratio: Tox21 Thyroid Hormone Receptor beta Antagonism Beta-lactamase (BLA) Follow-Up Assay, Ratio (AID 2283958). In a few lines: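 GAL4-DBD/human TRβ-LBD fusion in GeneBLAzer UAS-bla HEK293T cells, 3,000 cells/well in phenol red-free DMEM with 2% charcoal-stripped FBS; compounds at 11 concentrations in triplicate, 18 h at 37C. CCF4-AM substrate 2 h, 460:530 nm ratio relative to DMSO.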
Sequence of THRB (gene 7068) (P10828 whole entry, looked up, the tested form may be a part): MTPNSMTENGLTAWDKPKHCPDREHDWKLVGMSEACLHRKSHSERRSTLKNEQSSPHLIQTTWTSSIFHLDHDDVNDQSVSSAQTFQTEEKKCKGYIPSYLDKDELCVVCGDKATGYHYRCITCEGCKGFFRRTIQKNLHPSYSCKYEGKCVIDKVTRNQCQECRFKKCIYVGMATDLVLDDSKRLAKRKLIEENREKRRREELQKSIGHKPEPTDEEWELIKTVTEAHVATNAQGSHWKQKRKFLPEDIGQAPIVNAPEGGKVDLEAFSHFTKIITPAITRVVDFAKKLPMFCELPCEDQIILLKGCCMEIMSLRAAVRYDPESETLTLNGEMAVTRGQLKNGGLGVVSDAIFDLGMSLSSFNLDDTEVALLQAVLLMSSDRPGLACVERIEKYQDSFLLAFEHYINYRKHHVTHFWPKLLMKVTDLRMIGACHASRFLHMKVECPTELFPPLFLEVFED

Test [12] is described as follows: CEETOX_H295R_ESTRADIOL_noMTC: CeeTox H295R High-throughput Steroidogenesis Assay for Estradiol, maximum tolerated concentration (MTC) filtered results only (AID 2283919; active = hit-call score of the fitted dose curve at least 0.9, where 1 is the maximum; inactive = score below 0.9). To be noted: actives raise or lower the signal. In short, it runs like this: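 H295R human adrenal cells pre-stimulated 48 h with 10 uM forskolin, then exposed 48 h to chemical (0.1% DMSO final). Estradiol in medium measured by HPLC-MS/MS after MTBE extraction and dansyl derivatization; bidirectional fit versus DMSO, concentrations not MTT-filtered.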

Test [13] is described as follows: CEETOX_H295R_PROG_noMTC: CeeTox H295R High-throughput Steroidogenesis Assay for Progesterone (PROG), maximum tolerated concentration (MTC) filtered results only (AID 2283920; active = hit-call score of the fitted dose curve at least 0.9, where 1 is the maximum; inactive = score below 0.9). To be noted: actives raise or lower the signal. In short, it runs like this:
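H295R human adrenal cells were prestimulated 48 h with 10 uM forskolin, then exposed 48 h to test chemical (0.1% DMSO final). Progesterone in medium was quantified by HPLC-MS/MS; bidirectional fitting versus DMSO, concentrations not MTC-filtered.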

Test [14] is described as follows: CEETOX_H295R_ESTRONE_noMTC: CeeTox H295R High-throughput Steroidogenesis Assay for Estrone, maximum tolerated concentration (MTC) filtered results only (AID 2283921; active = hit-call score of the fitted dose curve at least 0.9, where 1 is the maximum; inactive = score below 0.9). To be noted: actives raise or lower the signal. In short, it runs like this:
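H295R cells prestimulated 48 h with 10 uM forskolin, then exposed 48 h to chemical in 0.1% DMSO; medium estrone measured by HPLC-MS/MS after MTBE extraction and dansyl derivatization, fitted bidirectionally versus DMSO without MTT-based MTC filtering.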

The nature of test [15]: CEETOX_H295R_TESTO_noMTC: CeeTox H295R High-throughput Steroidogenesis Assay for Testosterone (TESTO), maximum tolerated concentration (MTC) filtered results only (AID 2283924; active = hit-call score of the fitted dose curve at least 0.9, where 1 is the maximum; inactive = score below 0.9). To be noted: actives raise or lower the signal. In a few lines:
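H295R cells prestimulated 48 h with 10 uM forskolin, then exposed 48 h to chemicals in 0.1% DMSO final. Testosterone in medium quantified by MTBE extraction and HPLC-MS/MS; bidirectional fit versus DMSO, concentrations […] filtered by MTT-based maximum tolerated concentration.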

For test [16], the target named is T1, Thyroid hormone receptor alpha (Rattus norvegicus) + Thyroid hormone receptor beta (Rattus norvegicus). Put plainly: TOX21_TR_LUC_GH3_Agonist_Followup: Tox21 GH3 Thyroid Hormone Receptor Agonism Luciferase Follow-Up Assay (AID 2283939). In short, it runs like this:
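Rat GH3 cells (1,500/well) in serum-free assay medium, treated with 15-point series, 92 uM to 5 nM final, for 24 h at 37C. Luciferase via ONE-Glo luminescence; gain of signal fitted against DMSO, T3 positive control.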

Test [17] deals with THRA (gene 7067) (UniProt P10827). Put plainly: TOX21_TRA_COA_Agonist_Followup_ratio: Tox21 Thyroid Hormone Receptor alpha Agonism through Coactivator Recruitment Follow-Up Assay, Ratio (AID 2283948; active = hit-call score of the fitted dose curve at least 0.9, where 1 is the maximum; inactive = score below 0.9). In short, it runs like this: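 Cell-free TR-FRET coactivator recruitment: GST-tagged TRα LBD (2.5 nM) with 0.10% BSA was incubated with compound, then fluorescein-SRC-2 peptide (200 nM) and Tb-anti-GST antibody (2 nM) added. 520:495 nm ratio normalized to DMSO (0%) and T3 (100%).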
Sequence of THRA (gene 7067) (P10827 whole entry, looked up, the tested form may be a part): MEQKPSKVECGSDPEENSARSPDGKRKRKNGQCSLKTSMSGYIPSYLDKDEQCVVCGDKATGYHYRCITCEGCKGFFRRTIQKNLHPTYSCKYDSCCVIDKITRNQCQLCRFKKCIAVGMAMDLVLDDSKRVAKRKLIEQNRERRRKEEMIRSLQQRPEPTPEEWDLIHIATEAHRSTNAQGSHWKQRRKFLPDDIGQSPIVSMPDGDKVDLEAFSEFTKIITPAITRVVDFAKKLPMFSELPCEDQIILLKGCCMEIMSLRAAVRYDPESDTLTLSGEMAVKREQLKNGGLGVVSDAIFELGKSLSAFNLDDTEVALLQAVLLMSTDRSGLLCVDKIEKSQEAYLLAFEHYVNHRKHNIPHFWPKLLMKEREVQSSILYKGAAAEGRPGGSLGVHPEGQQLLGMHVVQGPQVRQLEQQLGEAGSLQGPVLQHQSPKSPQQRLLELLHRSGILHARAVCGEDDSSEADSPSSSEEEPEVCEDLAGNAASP

Test [18] is described as follows: TOX21_TRB_BLA_Agonist_Followup_viability: Viability Assessment in the Tox21 Thyroid Hormone Receptor beta Agonism Beta-lactamase (BLA) Follow-Up Assay (AID 2283956). In a few lines:
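TRb-bla HEK293T cells (GAL4-DBD/human TRb LBD) in 2% charcoal-stripped FBS medium were exposed 18 h at 37C to 11 concentrations in triplicate. CellTiter-Glo ATP luminescence was read after 30 min at room temperature, with bidirectional fitting against DMSO.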

In test [19] the target is THRB (gene 7068) (UniProt P10828). Description: TOX21_TRB_COA_Agonist_Followup_ratio: Tox21 Thyroid Hormone Receptor beta Agonism through Coactivator Recruitment Follow-Up Assay, Ratio (AID 2283963; active = hit-call score of the fitted dose curve at least 0.9, where 1 is the maximum; inactive = score below 0.9). In short, it runs like this: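 Signal is the 520/495 nm emission ratio (excitation 340 nm), scaled between DMSO-only wells as 0% and T3 wells as 100%. It reflects fluorescein-labeled SRC-2 peptide recruitment to GST-TRβ ligand-binding domain detected via terbium anti-GST antibody.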

Test [20] in a line: TOX21_TRB_BLA_Antagonist_Followup_viability: Viability Assessment in the Tox21 Thyroid Hormone Receptor beta Antagonism Beta-lactamase (BLA) Follow-Up Assay (AID 2283961). In short, it runs like this: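 ATP-based CellTiter-Glo luminescence (30 min, room temperature) run in the same wells as the TRβ-bla readout. Cells: GeneBLAzer HEK293T expressing GAL4-TRβ LBD, exposed 18 h at 37C to compounds at 11 concentrations in triplicate, stripped-serum medium.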

Consider `CCCCCCCCCc1ccc(O)cc1`, for which the AC50 with PGR (gene 5241) [1] is 68.3 µM (active). For the same molecule, the outcome (in [2]; in test [3]; in the test with PGR (gene 5241) [4]; in test [5]) was inactive.

In the case of `N#Cc1ccc(N(CC(N)=O)CC(F)(F)F)cc1C(F)(F)F`, the result (in the test with PGR (gene 5241) [6]; in test [3]; in the test with PGR (gene 5241) [7]; in test [5]; in [8]) was inactive. The concentration at half-maximal activity (AC50) in the test with PGR (gene 5241) [1] and with PGR (gene 5241) [4] was 46.1 µM (active) throughout.

`Clc1ccc(C(c2ccccc2Cl)C(Cl)(Cl)Cl)cc1` (stereo unspecified): the AC50 was 12.7 µM (active) in the test with PGR (gene 5241) [1], 46.1 µM (active) in [2], 15.6 µM (active) with PGR (gene 5241) [4] and 76 µM (active) in [8]. Further, the call in [5] was inactive.

For the molecule `C[C@]12CCC(=O)C=C1CC[C@@H]1[C@@H]2CC[C@@]2(C)[C@H]1CC[C@]2(C)O`, the outcome (with PGR (gene 5241) [1]; in test [2]; in test [3]; with PGR (gene 5241) [4]; in test [9]; with THRA (gene 7067) [10]) was inactive. Further, the outcome with THRB (gene 7068) [11] was inactive.

Turning to `CCCCCCCCOC(=O)c1ccccc1C(=O)OCCCCCCCC`, the call in [12], in test [13], in test [14] and in test [15] was inactive.

Take `Cc1cc(O)ccc1Cl`: the result (in test [16]; in the test with THRA (gene 7067) [17]; in test [18]; in the test with THRB (gene 7068) [19]) was inactive.

For the molecule `CO/C=C(/C(=O)OC)c1ccccc1COc1cccc(C(F)(F)F)n1`, the half-maximal activity concentration (AC50) in test [9] was 2.06 µM (active). In addition, the outcome (with THRA (gene 7067) [10]; in the test with THRB (gene 7068) [11]; in [20]) was inactive.

On to `Oc1ccc(C(c2ccc(O)cc2)(C(F)(F)F)C(F)(F)F)cc1`, for which the half-maximal activity concentration (AC50) with PGR (gene 5241) [1] was 53.5 µM (active); with PGR (gene 5241) [4] it was 54.7 µM (active). The outcome in test [2], in [3] and in test [8] was inactive.

The values above are taken from PubChem BioAssay (EPA / NIEHS).
